{
  "source": "the supplement of paper PMC12494721",
  "note": "Structures can show the parent of a compound that is named as a salt.",
  "data": [
    {"system": "Clostridium sporogenes DSM 1664", "experiment": "growth (OD595) fold change vs plate DMSO controls (fold change (ratio)); higher = more growth", "details": "incubation time: 27 h, anaerobic, 37 °C", "how_it_was_run": "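Anaerobic mGAM cultures in 96-well plates were grown for 27 h at 37 °C, and absorbance was then read at 595 nm. After blank and compound background correction with 20 µM compound solutions in water, a calibration factor of 5 gave OD. Growth is the fold change relative to the median of each plate's DMSO controls. Values are means of 2 biological replicates, with fold changes above 1.5 set to NA.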", "values": [
      {"smiles": "CN1CCC(=C2c3ccccc3CCc3cccnc32)CC1", "note": "[Azatadine maleate] (20 µM)", "growth": 0.968},
      {"smiles": "CC(=O)OC[C@H]1O[C@@H]([S-])[C@H](OC(C)=O)[C@@H](OC(C)=O)[C@@H]1OC(C)=O.CCP(CC)CC.[Au+]", "note": "[Auranofin] (20 µM)", "growth": 0.978},
      {"smiles": "C=CCOC(Cn1ccnc1)c1ccc(Cl)cc1Cl", "note": "(centres undefined) (20 µM)", "growth": 1.09},
      {"smiles": "CC[C@H](C)C(=O)O[C@H]1CCC=C2C=C[C@H](C)[C@H](CC[C@@H]3C[C@@H](O)CC(=O)O3)[C@H]21", "note": "[Mevastatin] (20 µM)", "growth": 1.15},
      {"smiles": "NS(=O)(=O)c1cc2c(cc1Cl)NC(Cc1ccccc1)NS2(=O)=O", "note": "(centres undefined) [Benzylhydrochlorothiazide] (20 µM)", "growth": 1.04},
      {"smiles": "O=c1[nH]c(=O)n(C2CCCO2)cc1F", "note": "(centres undefined) [Tegafur] (20 µM)", "growth": 1.08},
      {"smiles": "Cc1nn(C)c(Oc2ccccc2)c1/C=N/OCc1ccc(C(=O)OC(C)(C)C)cc1", "note": "(20 µM)", "growth": 1.15},
      {"smiles": "CS(=O)(=O)OCCCCOS(C)(=O)=O", "note": "[Busulfan] (20 µM)", "growth": 0.951},
      {"smiles": "CCSc1ccc2c(c1)N(CCCN1CCN(C)CC1)c1ccccc1S2", "note": "[Thiethylperazine maleate] (20 µM)", "growth": 1.26},
      {"smiles": "Cc1ncc([N+](=O)[O-])n1C", "note": "[Dimetridazole] (20 µM)", "growth": 0.0144},
      {"smiles": "CC[C@@H]1C(=O)OC[C@@H]1Cc1cncn1C", "note": "[Pilocarpine nitrate] (20 µM)", "growth": 1.03},
      {"smiles": "Clc1ccc(C(Cn2ccnc2)OCc2ccsc2Cl)c(Cl)c1", "note": "(centres undefined) [Tioconazole] (20 µM)", "growth": 1.21},
      {"smiles": "c1coc(CNc2ncnc3[nH]cnc23)c1", "note": "[Kinetin] (20 µM)", "growth": 0.818},
      {"smiles": "CC1(C)O[C@@H]2C[C@H]3[C@@H]4CCC5=CC(=O)CC[C@]5(C)[C@@]4(F)[C@@H](O)C[C@]3(C)[C@]2(C(=O)CCl)O1", "note": "[Halcinonide] (20 µM)", "growth": 1.17},
      {"smiles": "CC(=O)N[C@@H](CC(C)C)C(=O)O", "note": "[N-Acetyl-L-leucine] (20 µM)", "growth": 1.1},
      {"smiles": "COc1cccc(CCc2ccccc2OCC(CN(C)C)OC(=O)CCC(=O)O)c1", "note": "(centres undefined) [Sarpogrelate hydrochloride] (20 µM)", "growth": 1.19},
      {"smiles": "CN1CCC(=C2c3ccccc3CCc3sccc32)CC1", "note": "[Pizotifen malate] (20 µM)", "growth": 1.3},
      {"smiles": "Oc1ccc2ccccc2c1N=Nc1ccccc1", "note": "[Sudan I (1-phenylazo-2-hydroxynaphthalene)] (20 µM)", "growth": 0.978},
      {"smiles": "CC(C)(C)c1ccc(C(=O)CCCN2CCC(OC(c3ccccc3)c3ccccc3)CC2)cc1", "note": "[Ebastine] (20 µM)", "growth": 1.13},
      {"smiles": "O=c1oc2cc(O)ccc2s1", "note": "[Tioxolone] (20 µM)", "growth": 1.04},
      {"smiles": "CCCOc1ccc(C(=O)OCCN(CC)CC)cc1N", "note": "[Proparacaine hydrochloride] (20 µM)", "growth": 1.19},
      {"smiles": "CC(C)NC[C@H](O)COc1cccc2ccccc12", "note": "[(S)-(-)-Propranolol hydrochloride] (20 µM)", "growth": 0.943},
      {"smiles": "COc1cc(C(=O)NCc2ccc(OCCN(C)C)cc2)cc(OC)c1OC", "note": "[Trimethobenzamide hydrochloride] (20 µM)", "growth": 1.13},
      {"smiles": "N[C@@H](Cc1cc(I)c(Oc2cc(I)c(O)c(I)c2)c(I)c1)C(=O)O", "note": "[(L) Thyroxine] (20 µM)", "growth": 1.27},
      {"smiles": "O=C(NCC(O)CO)c1c(I)c(C(=O)NCC(O)CO)c(I)c(N(CCO)C(=O)CO)c1I", "note": "(centres undefined) [Ioversol] (20 µM)", "growth": 1.09},
      {"smiles": "CCCCC[C@H](O)/C=C/[C@H]1[C@H](O)CC(=O)[C@@H]1CCCCCCC(=O)O", "note": "[Alprostadil] (20 µM)", "growth": 1.02},
      {"smiles": "CC(C)(CO)[C@@H](O)C(=O)NCCCC(=O)O", "note": "[Hopantenate calcium] (20 µM)", "growth": 1.07},
      {"smiles": "Cc1nnc(NS(=O)(=O)c2ccc(N)cc2)s1", "note": "[Sulfamethizole] (20 µM)", "growth": 0.987},
      {"smiles": "OC[C@H](O)C(O)[C@@H](O)CO", "note": "[L-Arabinitol] (50 µM)", "growth": 1.11},
      {"smiles": "CN/C(=N\\CCSCc1nc[nH]c1C)NC#N", "note": "[Cimetidine] (20 µM)", "growth": 1.03},
      {"smiles": "CCN(CC)C(=O)/C(C#N)=C/c1cc(O)c(O)c([N+](=O)[O-])c1", "note": "[Entacapone] (20 µM)", "growth": 0.868},
      {"smiles": "OC(CNCC(O)C1CCc2cc(F)ccc2O1)C1CCc2cc(F)ccc2O1", "note": "(centres undefined) [Nebivolol hydrochloride] (20 µM)", "growth": 1.15},
      {"smiles": "CCN(CC)CC(=O)Nc1c(C)cccc1C", "note": "[Lidocaine hydrochloride] (20 µM)", "growth": 0.845},
      {"smiles": "C[C@H](NCc1ccc(OCc2cccc(F)c2)cc1)C(N)=O", "note": "[Safinamide] (20 µM)", "growth": 0.894},
      {"smiles": "CN(C)CCc1c[nH]c2ccc(Cn3cncn3)cc12", "note": "[Rizatriptan benzoate] (20 µM)", "growth": 0.987},
      {"smiles": "C[C@H]1C[C@@H]2[C@H]([C@@H](O)C[C@@]3(C)[C@H]2CC[C@]3(O)C(=O)CO)[C@@]2(C)C=CC(=O)C=C12", "note": "[Methylprednisolone, 6-alpha] (20 µM)", "growth": 0.939},
      {"smiles": "CC1COc2ccccc2N1C(=O)C(Cl)Cl", "note": "(centres undefined) (20 µM)", "growth": 0.957},
      {"smiles": "C=C1c2cccc(O)c2C(O)=C2C(=O)[C@]3(O)C(O)=C(C(N)=O)C(=O)[C@@H](N(C)C)[C@@H]3[C@@H](O)[C@H]12", "note": "[Methacycline hydrochloride] (20 µM)", "growth": 0},
      {"smiles": "CCN1CCCC(OC(=O)C(c2ccccc2)c2ccccc2)C1", "note": "(centres undefined) [Piperidolate hydrochloride] (20 µM)", "growth": 1.1}
    ]}
  ]
}
